JMJD2E inh = qHTS Assay for Inhibitors of Human Jumonji Domain Containing 2E (JMJD2E). Lysine-specific demethylase 4E (Homo sapiens), B2RXH2. JMJD2E catalytic domain, FDH-coupled NADH fluorescence (FDH is formaldehyde dehydrogenase). Potency, µM (titrated, usually from 57.1 µM), for inactives: at the highest dose activity change, negative = inhibition, most hits filed as inhibitors. hit rate 1.6% among 230,000. AID 2147, 2009; active = well fitted inhibition curve with a large enough effect, not every such curve was filed as active; inconclusive = small, poorly fitted or top-dose-only effect, or another doubt; inactive = no such curve, though single readings can be large or run the other way;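 note: potency is the fitted concentration of half-maximal effect; 0% = wells with enzyme and -100% = buffer wells without enzyme; nearly all actives have a fitted effect of over 50% in size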
PI5P4Ka inh = qHTS for Inhibitors of phosphatidylinositol 5-phosphate 4-kinase (PI5P4K). PI5P4Kalpha enzyme, ADP-Glo luminescence, 60 min; active compounds read low. max response, %. hit rate 1.2% among 330,000; active = max response of -50% or lower; inconclusive = between -30% and -50%; inactive = -30% or higher; note: value at the top dose of about 77 µM; % is set by controls: 0 for no effect and ±100 for the full control effect
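qHTS, 1536-well: enzyme/substrate mix, compound by pin tool, 5 microM ATP final; RT 60 min; ADP-Glo reagents 1 (45 min) then 2 (30 min); luminescence.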
HP1b chromo inh = HTS for Inhibitors of HP1-beta Chromodomain Interactions with Methylated Histone Tails | Potency, µM (series often up to 114 µM), without a hit: at the highest dose activity change, negative = inhibition, most hits filed as inhibitors | AID 540317, 2011 | AlphaScreen HP1-beta / biotin-H3K9me3 peptide binding | hit rate 0.56% among 390,000; note: potency is the fitted concentration of half-maximal effect; nearly all actives have a fitted effect of over 70% in size
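HP1-beta protein (50 nM final) preincubated 30 min at room temperature with biotinylated H3(1-18)K9me3 peptide (50 nM) in PBS pH 7.4, 0.01% Tween-20, then compound added for 30 min. AlphaScreen streptavidin donor/nickel chelate acceptor beads (10 ug/mL final), 30 min dark, luminescence read.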
L3MBTL1 block = qHTS Assay for the Inhibitors of L3MBTL1; AlphaScreen L3MBTL1–H3K9me1 peptide binding; hit rate 0.66% among 230,000; Potency, µM (doses to about 57.1 µM), for the others: at the top dose activity, negative = inhibition, most hits filed as inhibitors; Lethal(3)malignant brain tumor-like protein 1 (Homo sapiens), Q9Y468; note: potency is the fitted concentration of half-maximal effect; % is set by controls: 0 for no effect and ±100 for the full control effect; nearly all actives have a fitted effect of over 60% in size
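AlphaScreen assay: L3MBTL1 (50 nM final) was preincubated 30 min at room temperature with biotinylated H3(1-15)K9me1 peptide (75 nM final), then 30 min with library compounds; streptavidin donor and nickel chelate acceptor beads (10 ug/mL final) added, 30 min dark.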
BAZ2B inh = qHTS Assay for Inhibitors of BAZ2B. Bromodomain adjacent to zinc finger domain protein 2B (Homo sapiens), Q9UIF8. AlphaScreen BAZ2B-H3K14Ac peptide displacement. Potency, µM (doses to about 114 µM), for inactives: at the top dose activity change, negative = inhibition, actives largely listed as inhibitors. hit rate 4.4% among 360,000; note: potency is the fitted concentration of half-maximal effect; % is set by controls: 0 for no effect and ±100 for the full control effect; nearly all actives have a fitted effect of over 60% in size
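Inhibition is scored as reduced AlphaScreen emission. The BAZ2B/b-H3(5-23)K14Ac complex (50 nM each) in PBS pH 7.4, 0.01% Tween-20 meets compound (up to 110 uM) for 30 min at RT before bead addition.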
JMJD2A Tudor inh = qHTS Assay for Inhibitors of JMJD2A-Tudor Domain | AID 504339, 2011 | AlphaScreen JMJD2A-Tudor / H3K4me3 peptide binding | hit rate 4.4% among 390,000 | Potency, µM (doses to about 114 µM), for inactives: top-dose activity change, negative = inhibition, most hits filed as inhibitors | Lysine-specific demethylase 4A (Homo sapiens), O75164; note: potency is the fitted concentration of half-maximal effect; % is set by controls: 0 for no effect and ±100 for the full control effect; nearly all actives have a fitted effect of over 50% in size
Target sequence (O75164 whole entry, looked up, the tested form may be a part): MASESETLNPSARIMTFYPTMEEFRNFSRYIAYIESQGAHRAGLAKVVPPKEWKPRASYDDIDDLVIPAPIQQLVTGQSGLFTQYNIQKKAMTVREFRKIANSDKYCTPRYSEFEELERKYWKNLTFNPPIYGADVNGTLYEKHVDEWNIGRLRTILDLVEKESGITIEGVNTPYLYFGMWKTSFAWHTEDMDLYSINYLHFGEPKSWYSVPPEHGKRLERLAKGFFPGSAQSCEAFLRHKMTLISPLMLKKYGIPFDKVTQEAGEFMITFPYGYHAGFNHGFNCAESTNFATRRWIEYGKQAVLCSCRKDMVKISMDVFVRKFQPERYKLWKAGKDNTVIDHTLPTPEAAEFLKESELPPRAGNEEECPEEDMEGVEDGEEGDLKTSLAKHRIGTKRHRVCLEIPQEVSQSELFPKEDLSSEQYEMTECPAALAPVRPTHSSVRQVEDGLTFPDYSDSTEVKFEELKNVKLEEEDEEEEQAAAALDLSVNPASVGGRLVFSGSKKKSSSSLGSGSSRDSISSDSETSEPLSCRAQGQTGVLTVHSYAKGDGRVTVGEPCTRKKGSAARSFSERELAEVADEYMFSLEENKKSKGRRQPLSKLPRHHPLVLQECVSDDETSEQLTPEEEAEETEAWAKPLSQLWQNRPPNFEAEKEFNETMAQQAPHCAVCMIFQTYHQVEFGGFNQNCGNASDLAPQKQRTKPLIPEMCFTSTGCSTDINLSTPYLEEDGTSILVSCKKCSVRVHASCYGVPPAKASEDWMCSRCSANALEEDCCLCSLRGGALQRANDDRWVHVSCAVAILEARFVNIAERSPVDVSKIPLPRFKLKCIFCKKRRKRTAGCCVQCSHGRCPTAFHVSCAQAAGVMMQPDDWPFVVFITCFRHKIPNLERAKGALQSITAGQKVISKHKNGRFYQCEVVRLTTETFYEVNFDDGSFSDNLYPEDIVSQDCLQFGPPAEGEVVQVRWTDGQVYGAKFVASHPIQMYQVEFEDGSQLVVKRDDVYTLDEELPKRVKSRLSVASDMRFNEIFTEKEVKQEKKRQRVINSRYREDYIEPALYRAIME
* = called active by the depositor; ? = inconclusive; nt = no result given; ! = a repeat was not active; [ ] = remark or other dose. This is a sample that favours compounds with a hit; in the whole collection about 5.7% have one here. Unless noted, calls come from the whole dose curve; as a rule, active = well fitted inhibition curve with a large enough effect; inconclusive = small, poorly fitted or top-dose-only effect; inactive = no such curve, though single readings can be large or run the other way.

SMILES	JMJD2E inh	PI5P4Ka inh	HP1b chromo inh	L3MBTL1 block	BAZ2B inh	JMJD2A Tudor inh
c1ccc2[nH]c(CCCc3nc4ccccc4[nH]3)nc2c1	nt	2.3	54.0%	1.6%	-5.6%	-11.9%
COc1ccc(OCc2nc(C#N)c(NCc3ccccc3Cl)o2)cc1	nt	nt	-18.1%	nt	?	?
CC(NO)/C(=N\O)c1cccs1 (stereo unspecified)	-11.9%	nt	?	nt	?	79.4µM*
CCOc1ccc(Nc2nc(N)c([N+](=O)[O-])c(N3CCN(CC)CC3)n2)cc1	nt	-4.4	?	nt	50.1µM*	?
COCc1cc(C)nc2sc(C(=O)N3CCCC3)c(N)c12	-14.8%	nt	17.1%	0.6%	0.0%	?
O=C(Nc1ccc(Cl)cc1)OCCn1nnnc1C(c1ccccc1)N1CCOCC1 (stereo unspecified)	-1.4%	3.2	47.5%	-1.9%[11.4 µM]	15.0%	-8.3%
N#C/C(=C\c1ccc(O)c(O)c1)C(=O)N1CCCC1	14.1µM*	-16.8	35.5%	-2.1%	nt	?
COc1ccc(CCNC(=O)c2ccc3c(c2)CCN3S(=O)(=O)c2ccccc2)cc1	nt	nt	43.5%	nt	1.0%	0.6%
CC(=O)c1c2c3c(cccc3n(C)c1=O)C(=O)c1ccccc1-2	nt	-10.8	48.0%	?	?	-26.9%
CCOCCc1nn2c(=O)cc(COC(=O)c3ccc(NC(=O)c4ccc(F)cc4)cc3)nc2s1	nt	nt	13.6%	nt	-1.5%	4.6%
Cc1cc2c(s1)c1cnn(Cc3c(F)c(F)c(C(F)(F)F)c(F)c3F)c(=O)c1n2C	nt	nt	nt	nt	nt	-24.7%
CCNc1oc(-c2ccc(COc3ccc(Cl)cc3)o2)nc1C#N	nt	nt	17.8%	nt	-37.2%	-5.6%
COc1ccccc1CCNC(=O)c1ccc2nc[nH]c2c1	nt	-26.1	14.4%	nt	50.1µM*	-20.7%
Nc1ccc2nc(CCCCCCCCc3nc4ccc(N)cc4[nH]3)[nH]c2c1	6.2%	-4.8	3.7%	-17.5%	22.4µM*	50.1µM*
CN1CCN(C(=S)NC(=O)c2ccco2)CC1	20.9%	-11.2	3.8%	-3.4%	?	15.8µM*
N#Cc1cnn(-c2ccc(F)cc2)c1N	?	-51.6*	37.4%	8.1%	-4.7%	-13.1%
COc1ccc(S(=O)(=O)N(Cc2nc(-c3ccc(C)cc3)no2)C2CCCCC2)cc1	nt	nt	56.2%	nt	-1.8%	10.1%
O=C(O)CN(CCN(CC(=O)O)CC(=O)O)CCN(CC(=O)O)CC(=O)O	6.31µM*!	nt	nt	nt	nt	nt
O=C(NCCc1ccccc1)c1cc2sccc2n1Cc1ccccc1	1.4%	-2.5	-7.3%	0.4%	89.1µM*	?
COc1ccccc1NC(=O)c1ccc2nsnc2c1	nt	6.0	-4.6%	nt	-0.5%	12.6µM*
Cc1cc2ccccn2c1C(=O)Nc1ccccc1	?	-3.7	42.2%	0.1%	-22.7%	-0.7%
CCOc1cc(N2CCOCC2)c(OCC)cc1NC(=O)c1c(-c2ccccc2Cl)noc1C	-3.8%	5.4	?	?	39.8µM*	44.7µM*
COc1ccc(Cc2c(C3CCCCC3)nc3c(C)cc(Br)cn23)c(C)c1	nt	-6.3	nt	nt	nt	nt
CCOc1cccc(-c2nnc(SCC(=O)Nc3cc(OC)cc(OC)c3)n2N)c1	2.4%	nt	45.7%	-4.1%	1.8%	-9.8%
Cc1cccc(NC(=S)N/N=C/c2c[nH]c3ccccc23)c1	?	0.7	?	-20.2%	50.1µM*	?
SMILES	JMJD2E inh	PI5P4Ka inh	HP1b chromo inh	L3MBTL1 block	BAZ2B inh	JMJD2A Tudor inh
CCn1cc(C(=O)NCc2ccccc2Cl)c(=O)c2cc(S(=O)(=O)N3CCCCCC3)ccc21	nt	nt	48.4%	nt	nt	-1.0%
CC1(C)CC(=O)C(C(C#Cc2ccccc2)C2=C(O)CC(C)(C)CC2=O)=C(O)C1	-13.9%	nt	28.2%	5.8%	?	-6.3%
C=C(Nc1ccc(OC)cc1)C(=O)OC	-6.9%	nt	nt	nt	nt	nt
COC(=O)C1=C[C@@H](C(=O)OC)C2C3=C(C(=O)[C@@]2(C)NC(=O)c2ccccc2)[C@H](C)n2c(=O)n(-c4ccccc4)c(=O)n2[C@@H]3C1 (stereo partly specified)	nt	nt	11.6%	nt	nt	-7.6%
O=c1[nH]c(=O)n(Cc2ccccc2)c2nc(-c3ccco3)cc(C(F)(F)F)c12	?	?	30.7%	-1.8%	16.7%	-1.6%
C=CC#CC[N+]1(CC#Cc2ccccc2)CCOCC1	0.8%	-81.8*	35.5µM*	10.0%	?	39.8µM*
CCOC(=O)c1c(O)c(Cl)c(C)[nH]c1=O	-4.5%	-15.8	4.8%	nt	nt	79.4µM*
C#CCOCCOCCOCCNc1nc(N2CCN(C(=O)[C@H](CCCCN)n3cc(CC(C)O)nn3)CC2)nc(N2CCN(C(=O)[C@H](CCCCN)n3cc(CC(C)O)nn3)CC2)n1 (stereo partly specified)	nt	2.2	38.4%	7.7%	-34.3%	-14.9%
COc1cc(NC(=O)c2nn(-c3ccc(F)cc3)c(=O)n(C)c2=O)cc(OC)c1OC	nt	nt	23.7%[57 µM]	nt	0.0%	-21.4%
COc1ccccc1C=NNC(=O)NN=Cc1ccccc1OC	nt	-10.7	22.6%	nt	nt	-30.3%
O=C(Nc1ccccc1Sc1ccccc1)c1cnn2c1NC(=C1CC1)C=C2C(F)(F)F	nt	nt	10.4%	nt	nt	nt
COc1ccc(C2c3c(ncn(Cc4ccco4)c3=N)Oc3ccc4ccccc4c32)cc1 (stereo unspecified)	-2.9%	-24.2	?	-13.1%	?	?
COC(=O)c1ccc(NCc2cc(O)ccc2O)cc1O	nt	-26.7	56.2µM*	nt	nt	8.91µM*
C[C@]12c3[nH]c4cc(-c5ccco5)ccc4c3CCN1C(=O)[C@@H](CC(=O)NCCCn1ccnc1)C[C@@H]2C(=O)N1CCOCC1	nt	-7.4	-34.1%	-9.5%	nt	?
N=c1c2c(ncn1Cc1ccco1)Oc1ccc3ccccc3c1C2c1ccccc1 (stereo unspecified)	6.4%	-21.3	?	-6.3%	44.7µM*	?
COC(=O)C1(C(=O)OC)CC2=CC(CC2=O)Cc2ccccc2[C@@H]1C[N+](=O)[O-] (stereo partly specified)	-4.2%	nt	nt	nt	nt	nt
CSc1ccc(CNC(=O)CCc2c(C)nn(-c3ccc(N4CCCC4)nn3)c2C)cc1	nt	nt	-12.4%	nt	56.2µM*	-26.7%
